What follows are compounds tested on T1, Receptor-type tyrosine-protein kinase FLT3 (Homo sapiens), P36888 [D835Y]. Details: at 0.1 µM.
T1 sequence (whole entry): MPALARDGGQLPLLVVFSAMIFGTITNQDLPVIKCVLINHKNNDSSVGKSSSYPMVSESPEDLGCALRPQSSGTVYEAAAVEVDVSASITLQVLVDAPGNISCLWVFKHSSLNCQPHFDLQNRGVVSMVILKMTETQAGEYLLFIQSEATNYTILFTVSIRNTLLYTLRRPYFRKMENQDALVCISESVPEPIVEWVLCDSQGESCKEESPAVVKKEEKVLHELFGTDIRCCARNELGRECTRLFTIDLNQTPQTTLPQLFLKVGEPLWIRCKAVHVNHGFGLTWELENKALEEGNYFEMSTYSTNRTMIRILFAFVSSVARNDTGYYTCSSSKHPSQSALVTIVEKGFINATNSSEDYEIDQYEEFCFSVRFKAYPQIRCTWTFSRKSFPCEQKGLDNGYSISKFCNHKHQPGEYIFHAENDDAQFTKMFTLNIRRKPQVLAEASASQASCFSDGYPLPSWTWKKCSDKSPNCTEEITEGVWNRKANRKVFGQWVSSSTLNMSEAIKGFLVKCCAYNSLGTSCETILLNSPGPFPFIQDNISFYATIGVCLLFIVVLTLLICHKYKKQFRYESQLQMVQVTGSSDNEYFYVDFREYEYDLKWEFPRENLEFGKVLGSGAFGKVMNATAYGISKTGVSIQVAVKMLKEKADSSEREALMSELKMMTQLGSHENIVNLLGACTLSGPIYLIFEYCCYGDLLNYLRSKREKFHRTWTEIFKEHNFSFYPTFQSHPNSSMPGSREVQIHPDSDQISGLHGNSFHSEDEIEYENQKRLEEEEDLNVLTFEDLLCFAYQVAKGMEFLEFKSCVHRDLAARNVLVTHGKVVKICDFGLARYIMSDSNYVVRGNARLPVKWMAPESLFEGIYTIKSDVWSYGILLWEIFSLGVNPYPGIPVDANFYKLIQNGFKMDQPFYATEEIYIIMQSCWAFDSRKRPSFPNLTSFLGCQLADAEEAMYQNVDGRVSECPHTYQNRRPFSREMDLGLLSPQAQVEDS

| Structure (SMILES) | inhibition |
| --- | --- |
| COc1cc(/C=N/Nc2ncnc3c2cnn3C(C)C)ccc1O | -2.61% |
| NS(=O)(=O)c1ccc(-c2cc3ccncc3cc2OCc2ccccc2)cc1 | -4.03% |
| CN(C)CCCn1c(-c2nonc2N)nc2cnccc21 | -5.34% |
| Cc1ccc(O)cc1Nc1ccnc2ccc(S(C)(=O)=O)cc12 | -0.25% |
| Cc1ccc2c(-c3ccnc(Nc4ccc5c(c4)OCCO5)n3)c(-c3ccc(C(F)(F)F)cc3)nn2n1 | -5.65% |
| CCn1c(-c2nonc2N)nc2c(C#CC(C)(C)O)nc(OCCNC)cc21 | -1.99% |
| Cc1ccc(NC(=O)CC2CC2)cc1-c1ccc(C(=O)NCC2CC2)cc1 | -2.84% |
| Oc1cccc(-c2nc(-c3ccccc3)[nH]c2-c2ccncc2)c1 | 0.36% |

The compounds below were run against Non-receptor tyrosine-protein kinase TYK2 (Homo sapiens) (UniProt P29597). Details: at 1 µM.
Non-receptor tyrosine-protein kinase TYK2 (Homo sapiens), sequence (P29597 whole entry): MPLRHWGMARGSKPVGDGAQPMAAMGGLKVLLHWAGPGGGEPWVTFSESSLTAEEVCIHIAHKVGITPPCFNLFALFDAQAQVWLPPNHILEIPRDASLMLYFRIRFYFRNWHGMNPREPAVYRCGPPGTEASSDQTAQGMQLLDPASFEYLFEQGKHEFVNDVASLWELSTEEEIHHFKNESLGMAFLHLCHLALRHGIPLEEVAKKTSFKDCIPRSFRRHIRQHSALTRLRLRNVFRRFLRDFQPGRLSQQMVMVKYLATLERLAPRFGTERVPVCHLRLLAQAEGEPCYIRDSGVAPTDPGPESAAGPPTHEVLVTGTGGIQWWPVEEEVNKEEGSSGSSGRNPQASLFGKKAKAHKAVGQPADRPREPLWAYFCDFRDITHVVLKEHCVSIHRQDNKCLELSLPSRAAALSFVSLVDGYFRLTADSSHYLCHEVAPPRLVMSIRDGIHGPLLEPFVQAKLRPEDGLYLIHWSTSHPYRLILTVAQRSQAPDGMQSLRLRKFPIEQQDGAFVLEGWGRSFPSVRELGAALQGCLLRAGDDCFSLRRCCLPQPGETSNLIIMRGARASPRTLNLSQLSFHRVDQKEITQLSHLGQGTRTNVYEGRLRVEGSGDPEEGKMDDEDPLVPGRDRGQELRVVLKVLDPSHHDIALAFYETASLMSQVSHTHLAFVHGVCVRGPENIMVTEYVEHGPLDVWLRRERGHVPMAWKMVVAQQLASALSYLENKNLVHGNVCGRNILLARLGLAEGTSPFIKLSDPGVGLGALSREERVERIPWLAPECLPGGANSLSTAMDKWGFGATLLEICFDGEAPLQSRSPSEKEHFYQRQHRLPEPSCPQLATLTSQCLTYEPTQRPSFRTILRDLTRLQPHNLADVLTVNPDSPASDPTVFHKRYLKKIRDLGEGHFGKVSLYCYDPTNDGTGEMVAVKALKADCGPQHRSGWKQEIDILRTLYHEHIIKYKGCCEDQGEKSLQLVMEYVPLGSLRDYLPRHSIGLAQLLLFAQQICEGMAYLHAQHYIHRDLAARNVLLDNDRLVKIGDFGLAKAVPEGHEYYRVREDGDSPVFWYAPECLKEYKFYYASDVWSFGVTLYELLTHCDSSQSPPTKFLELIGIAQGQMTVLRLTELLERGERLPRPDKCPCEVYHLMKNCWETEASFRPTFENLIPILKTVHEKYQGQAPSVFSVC

| Structure (SMILES) | inhibition |
| --- | --- |
| Nc1nccc(-c2c(-c3ccc(F)cc3)ncn2CCCN2CCOCC2)n1 | -1.83% |
| NS(=O)(=O)c1ccc(Nc2cc(-c3cccc(O)c3)n[nH]2)cc1 | -3.05% |
| C[C@@H](Oc1cc(-n2cnc3ccc(OC[C@@H](O)CO)cc32)sc1C(N)=O)c1ccccc1Cl | 2.03% |
| CN1CCN(C(=O)c2ccc(NC(=O)Nc3ccc(N(C)c4ccnc(Nc5ccc(CS(C)(=O)=O)cc5)n4)cc3)cc2)CC1 | 21.6% |
| Nc1nccc(-c2c(-c3ccc(F)cc3)nn3cc(C(F)(F)F)ccc23)n1 | -2.71% |
| COc1cccc(-n2nc(C)c3c(N/N=C(\C)c4ccncc4)ncnc32)c1 | -0.79% |
| CN(C)c1cc2c(Nc3ccc4c(cnn4Cc4ccccc4)c3)ncnc2cn1 | -5.95% |
| CC(C)c1ccc2c(c1)NC(=O)/C2=N/Nc1ccc(S(N)(=O)=O)cc1 | 1.48% |

Reference: ChEMBL document CHEMBL1961873, “Compounds: GSK PKIS; Assays: Nanosyn kinase panel” (2012)
